Experiments:
Experiment in all cases: DAPPL (digital affinity profiling via proximity ligation, sequencing); 10 mM Tris-HCl pH 7.5, 50 mM NaCl, 1 mM DTT, 4% glycerol, room temperature, 30 min; GST-TFs on glutathione beads, 16-mer random dsDNA library, 0.1% formaldehyde crosslink after washing; high values mean tight binding
Conditions in all cases: protein: recombinant; tags: N-terminal GST; dsDNA, one strand shown
ELK1 = target: T1, ELK1 (Homo sapiens, UniProt P19419 1-428)
T1 sequence: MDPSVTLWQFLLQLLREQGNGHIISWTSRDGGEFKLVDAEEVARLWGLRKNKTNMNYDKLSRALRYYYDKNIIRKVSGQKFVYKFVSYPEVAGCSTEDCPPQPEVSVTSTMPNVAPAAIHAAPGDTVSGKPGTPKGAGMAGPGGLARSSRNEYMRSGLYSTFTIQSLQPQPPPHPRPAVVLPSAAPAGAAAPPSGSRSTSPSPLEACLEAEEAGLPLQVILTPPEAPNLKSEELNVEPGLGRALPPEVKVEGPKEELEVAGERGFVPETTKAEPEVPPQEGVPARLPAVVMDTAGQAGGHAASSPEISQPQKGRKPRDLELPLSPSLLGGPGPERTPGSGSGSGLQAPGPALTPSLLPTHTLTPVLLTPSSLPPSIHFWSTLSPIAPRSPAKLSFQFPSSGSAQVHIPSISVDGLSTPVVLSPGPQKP
In short: (§1)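 A tag-only sample was pooled with DNA-barcoded human transcription factors that had been expressed in yeast as GST fusions and captured on glutathione beads. The pools were incubated for 30 min at room temperature with 200 nmole of a random double-stranded 16-mer DNA library in Tris/NaCl/DTT/glycerol buffer, then washed, crosslinked with 0.1% formaldehyde, proximity-ligated (BsaI/T4 ligase, 1 h, 37 °C), PCR-amplified and sequenced on an Illumina NextSeq500. Binding signal is each hexamer's read frequency for a factor divided by its frequency for the tag-only sample.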

GABPA = target: T2, GABPA (Homo sapiens, UniProt Q06546 1-454)
T2 sequence: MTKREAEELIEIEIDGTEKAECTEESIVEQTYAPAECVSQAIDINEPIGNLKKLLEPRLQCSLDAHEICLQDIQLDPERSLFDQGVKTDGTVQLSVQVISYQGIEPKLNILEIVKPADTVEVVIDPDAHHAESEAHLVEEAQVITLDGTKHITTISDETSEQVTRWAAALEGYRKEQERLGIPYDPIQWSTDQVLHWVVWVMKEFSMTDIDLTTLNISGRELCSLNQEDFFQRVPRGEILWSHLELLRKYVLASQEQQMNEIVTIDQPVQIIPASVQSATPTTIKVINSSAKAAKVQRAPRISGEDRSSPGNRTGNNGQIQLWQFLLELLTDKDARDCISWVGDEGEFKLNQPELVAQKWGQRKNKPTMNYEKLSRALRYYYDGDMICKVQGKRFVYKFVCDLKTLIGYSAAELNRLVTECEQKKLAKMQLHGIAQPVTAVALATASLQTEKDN
In short: as §1

ERG = target: T3, ERG (Homo sapiens, UniProt P11308 1-479)
T3 sequence: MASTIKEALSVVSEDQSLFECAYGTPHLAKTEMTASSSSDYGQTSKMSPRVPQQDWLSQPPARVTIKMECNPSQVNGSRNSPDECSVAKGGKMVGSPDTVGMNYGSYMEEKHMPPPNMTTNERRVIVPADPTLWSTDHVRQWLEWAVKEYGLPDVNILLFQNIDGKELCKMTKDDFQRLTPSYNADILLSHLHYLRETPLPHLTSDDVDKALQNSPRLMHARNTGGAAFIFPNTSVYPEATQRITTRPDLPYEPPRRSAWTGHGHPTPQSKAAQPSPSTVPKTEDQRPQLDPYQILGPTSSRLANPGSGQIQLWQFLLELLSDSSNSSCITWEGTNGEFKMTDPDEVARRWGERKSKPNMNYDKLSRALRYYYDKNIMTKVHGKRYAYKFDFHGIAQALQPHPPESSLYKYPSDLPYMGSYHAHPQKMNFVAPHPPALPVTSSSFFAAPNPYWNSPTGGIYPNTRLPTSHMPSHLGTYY
In short: as §1

SPIB = SPIB (Homo sapiens, UniProt Q01892 1-262)
Sequence of SPIB (Q01892 whole entry): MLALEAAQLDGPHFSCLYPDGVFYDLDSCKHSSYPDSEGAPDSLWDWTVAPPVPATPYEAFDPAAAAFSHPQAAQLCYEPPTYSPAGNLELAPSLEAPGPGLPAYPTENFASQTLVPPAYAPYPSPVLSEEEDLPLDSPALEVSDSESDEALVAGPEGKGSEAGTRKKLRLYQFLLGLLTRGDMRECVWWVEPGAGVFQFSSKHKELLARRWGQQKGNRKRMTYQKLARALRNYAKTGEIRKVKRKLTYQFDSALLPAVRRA
In short: as §1

ETV5 = ETV5 (Homo sapiens, UniProt P41161 1-510)
Sequence of ETV5 (P41161 whole entry): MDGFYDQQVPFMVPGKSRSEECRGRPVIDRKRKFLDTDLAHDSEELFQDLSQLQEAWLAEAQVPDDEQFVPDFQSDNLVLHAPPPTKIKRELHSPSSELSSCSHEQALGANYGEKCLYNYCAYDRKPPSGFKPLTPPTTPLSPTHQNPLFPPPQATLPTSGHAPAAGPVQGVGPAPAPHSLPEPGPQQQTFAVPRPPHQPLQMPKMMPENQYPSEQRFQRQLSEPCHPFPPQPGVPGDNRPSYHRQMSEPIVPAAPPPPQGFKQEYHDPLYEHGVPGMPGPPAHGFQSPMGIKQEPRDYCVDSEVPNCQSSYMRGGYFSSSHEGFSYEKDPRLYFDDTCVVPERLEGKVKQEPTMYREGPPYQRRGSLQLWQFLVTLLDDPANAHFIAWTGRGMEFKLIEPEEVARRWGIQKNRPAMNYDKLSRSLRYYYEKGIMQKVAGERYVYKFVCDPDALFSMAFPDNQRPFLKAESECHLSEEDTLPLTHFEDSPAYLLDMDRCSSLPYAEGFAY
In short: as §1

ELK4 = target: T4, ELK4 (Homo sapiens, UniProt P28324-2 1-405)
T4 sequence: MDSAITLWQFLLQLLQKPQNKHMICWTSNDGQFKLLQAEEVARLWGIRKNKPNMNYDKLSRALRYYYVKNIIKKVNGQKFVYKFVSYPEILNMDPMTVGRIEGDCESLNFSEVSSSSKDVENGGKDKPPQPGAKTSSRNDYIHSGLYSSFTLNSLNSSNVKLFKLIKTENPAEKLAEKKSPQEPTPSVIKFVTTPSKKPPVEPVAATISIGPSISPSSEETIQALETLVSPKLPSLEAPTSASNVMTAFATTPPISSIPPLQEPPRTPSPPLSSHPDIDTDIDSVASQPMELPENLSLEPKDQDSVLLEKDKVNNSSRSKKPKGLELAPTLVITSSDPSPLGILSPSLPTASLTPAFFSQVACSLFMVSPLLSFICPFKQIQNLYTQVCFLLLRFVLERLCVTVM
In short: as §1

ELF3 = target: T5, ELF3 (Homo sapiens, UniProt P78545 1-371)
T5 sequence: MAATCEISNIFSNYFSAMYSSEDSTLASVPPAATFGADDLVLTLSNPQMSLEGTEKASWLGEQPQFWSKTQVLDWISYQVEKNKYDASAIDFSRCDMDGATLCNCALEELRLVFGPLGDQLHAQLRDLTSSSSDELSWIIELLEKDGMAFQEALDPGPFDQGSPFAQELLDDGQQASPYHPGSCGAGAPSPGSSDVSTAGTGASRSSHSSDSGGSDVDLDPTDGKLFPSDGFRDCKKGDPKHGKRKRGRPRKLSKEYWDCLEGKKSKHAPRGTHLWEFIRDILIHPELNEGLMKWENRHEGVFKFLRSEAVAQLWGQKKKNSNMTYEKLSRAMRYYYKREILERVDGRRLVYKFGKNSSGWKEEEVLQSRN
In short: as §1

ERF = target: T6, ERF (Homo sapiens, UniProt P50548 1-548)
T6 sequence: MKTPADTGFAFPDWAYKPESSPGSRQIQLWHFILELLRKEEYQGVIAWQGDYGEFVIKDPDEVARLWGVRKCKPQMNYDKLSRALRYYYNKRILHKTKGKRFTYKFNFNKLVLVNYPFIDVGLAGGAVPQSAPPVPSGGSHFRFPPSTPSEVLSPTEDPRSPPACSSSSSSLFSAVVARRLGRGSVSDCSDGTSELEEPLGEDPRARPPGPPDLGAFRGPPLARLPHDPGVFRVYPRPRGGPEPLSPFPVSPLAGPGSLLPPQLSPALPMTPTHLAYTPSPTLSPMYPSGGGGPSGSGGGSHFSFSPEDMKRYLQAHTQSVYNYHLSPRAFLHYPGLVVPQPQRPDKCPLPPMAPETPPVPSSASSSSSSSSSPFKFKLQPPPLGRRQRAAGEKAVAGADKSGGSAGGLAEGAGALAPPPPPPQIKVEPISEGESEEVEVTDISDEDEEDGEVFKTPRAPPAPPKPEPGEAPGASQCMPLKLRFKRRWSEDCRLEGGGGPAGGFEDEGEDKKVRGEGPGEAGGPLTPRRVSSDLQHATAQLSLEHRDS
In short: as §1

ETS2 = target: T7, ETS2 (Homo sapiens, UniProt P15036 1-469)
T7 sequence: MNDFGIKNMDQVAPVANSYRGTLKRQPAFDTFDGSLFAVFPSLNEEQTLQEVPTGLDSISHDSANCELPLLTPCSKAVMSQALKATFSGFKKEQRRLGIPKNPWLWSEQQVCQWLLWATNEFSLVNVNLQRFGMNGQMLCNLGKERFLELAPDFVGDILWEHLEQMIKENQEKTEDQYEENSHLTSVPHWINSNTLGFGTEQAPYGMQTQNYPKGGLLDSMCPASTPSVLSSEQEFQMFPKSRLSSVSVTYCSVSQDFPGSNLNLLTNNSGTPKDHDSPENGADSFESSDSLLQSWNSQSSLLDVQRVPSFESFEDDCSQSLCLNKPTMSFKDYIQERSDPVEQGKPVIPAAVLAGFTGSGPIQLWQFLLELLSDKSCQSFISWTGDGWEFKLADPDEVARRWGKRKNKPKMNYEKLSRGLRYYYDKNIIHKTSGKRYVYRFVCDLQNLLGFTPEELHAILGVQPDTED
In short: as §1

SPDEF = target: T8, SPDEF (Homo sapiens, UniProt O95238 1-335)
T8 sequence: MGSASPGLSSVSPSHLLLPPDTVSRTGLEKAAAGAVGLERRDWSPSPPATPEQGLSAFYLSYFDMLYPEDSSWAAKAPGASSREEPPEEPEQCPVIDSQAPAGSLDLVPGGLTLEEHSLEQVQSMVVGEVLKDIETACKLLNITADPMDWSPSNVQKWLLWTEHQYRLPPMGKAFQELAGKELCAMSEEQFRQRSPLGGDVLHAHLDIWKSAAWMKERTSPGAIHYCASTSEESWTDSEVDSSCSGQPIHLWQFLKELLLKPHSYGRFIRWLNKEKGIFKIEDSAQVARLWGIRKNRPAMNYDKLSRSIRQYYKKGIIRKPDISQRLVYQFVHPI
In short: as §1

ETV3 = target: T9, ETV3 (Homo sapiens, UniProt P41162-2 1-143)
T9 sequence: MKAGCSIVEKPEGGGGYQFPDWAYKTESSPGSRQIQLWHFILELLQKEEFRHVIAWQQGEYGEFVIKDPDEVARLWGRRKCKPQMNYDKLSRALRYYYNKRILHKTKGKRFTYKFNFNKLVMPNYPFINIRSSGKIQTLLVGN
In short: as §1

ELF1 = ELF1 (Homo sapiens, UniProt P32519 1-619)
Sequence of ELF1 (P32519 whole entry): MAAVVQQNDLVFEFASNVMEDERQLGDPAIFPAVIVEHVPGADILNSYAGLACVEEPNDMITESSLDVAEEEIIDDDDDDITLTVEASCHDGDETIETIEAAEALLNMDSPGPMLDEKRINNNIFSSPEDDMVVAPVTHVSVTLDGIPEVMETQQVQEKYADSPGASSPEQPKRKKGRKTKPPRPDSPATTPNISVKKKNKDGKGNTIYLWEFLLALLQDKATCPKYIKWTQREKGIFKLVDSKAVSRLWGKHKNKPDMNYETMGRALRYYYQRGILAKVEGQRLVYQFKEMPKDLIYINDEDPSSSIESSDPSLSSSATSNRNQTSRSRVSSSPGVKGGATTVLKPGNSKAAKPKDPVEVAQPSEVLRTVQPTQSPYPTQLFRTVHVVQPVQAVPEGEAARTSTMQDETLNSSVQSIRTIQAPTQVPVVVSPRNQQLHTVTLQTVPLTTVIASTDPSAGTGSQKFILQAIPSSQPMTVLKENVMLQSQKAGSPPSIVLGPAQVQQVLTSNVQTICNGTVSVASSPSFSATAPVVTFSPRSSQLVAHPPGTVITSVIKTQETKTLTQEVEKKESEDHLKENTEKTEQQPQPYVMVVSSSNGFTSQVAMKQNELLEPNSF
In short: as §1

EHF = target: T10, EHF (Homo sapiens, UniProt Q9NZC4 1-300)
T10 sequence: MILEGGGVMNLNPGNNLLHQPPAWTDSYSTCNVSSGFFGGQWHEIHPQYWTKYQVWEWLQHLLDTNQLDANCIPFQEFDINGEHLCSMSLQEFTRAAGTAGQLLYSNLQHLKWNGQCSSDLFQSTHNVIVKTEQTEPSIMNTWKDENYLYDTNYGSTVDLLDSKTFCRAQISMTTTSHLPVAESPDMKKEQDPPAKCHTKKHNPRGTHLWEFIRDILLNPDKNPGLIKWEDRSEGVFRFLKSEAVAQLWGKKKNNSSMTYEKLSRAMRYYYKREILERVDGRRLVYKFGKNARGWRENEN
In short: as §1

ETV2 = target: T11, ETV2 (Homo sapiens, UniProt O00321 1-342)
T11 sequence: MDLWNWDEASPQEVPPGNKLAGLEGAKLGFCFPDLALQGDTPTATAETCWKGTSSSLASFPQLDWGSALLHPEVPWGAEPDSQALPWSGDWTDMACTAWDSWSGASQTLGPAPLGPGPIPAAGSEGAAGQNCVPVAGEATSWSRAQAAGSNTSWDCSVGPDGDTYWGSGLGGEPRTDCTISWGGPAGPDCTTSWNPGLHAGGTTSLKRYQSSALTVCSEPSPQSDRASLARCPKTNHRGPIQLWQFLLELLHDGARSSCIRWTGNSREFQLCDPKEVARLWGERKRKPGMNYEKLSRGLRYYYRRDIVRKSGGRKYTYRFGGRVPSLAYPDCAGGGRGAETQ
In short: as §1

ETV1 = ETV1 (Homo sapiens, UniProt P50549 1-477)
Sequence of ETV1 (P50549 whole entry): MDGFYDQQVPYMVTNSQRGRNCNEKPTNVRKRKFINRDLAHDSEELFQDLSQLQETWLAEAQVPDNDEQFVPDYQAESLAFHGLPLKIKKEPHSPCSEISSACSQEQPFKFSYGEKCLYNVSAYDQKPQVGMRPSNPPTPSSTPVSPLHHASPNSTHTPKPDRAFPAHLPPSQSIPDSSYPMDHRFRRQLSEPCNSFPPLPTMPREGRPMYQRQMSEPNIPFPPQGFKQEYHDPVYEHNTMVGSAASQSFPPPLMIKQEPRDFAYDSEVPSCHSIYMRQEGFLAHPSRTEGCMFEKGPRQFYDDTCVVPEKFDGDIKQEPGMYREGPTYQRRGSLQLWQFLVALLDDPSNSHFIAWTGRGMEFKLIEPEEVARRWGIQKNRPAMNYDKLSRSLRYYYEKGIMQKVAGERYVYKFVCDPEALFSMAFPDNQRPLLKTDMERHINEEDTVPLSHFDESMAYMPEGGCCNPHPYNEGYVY
In short: as §1

ETV3L = target: T12, ETV3L (Homo sapiens, UniProt Q6ZN32 1-361)
T12 sequence: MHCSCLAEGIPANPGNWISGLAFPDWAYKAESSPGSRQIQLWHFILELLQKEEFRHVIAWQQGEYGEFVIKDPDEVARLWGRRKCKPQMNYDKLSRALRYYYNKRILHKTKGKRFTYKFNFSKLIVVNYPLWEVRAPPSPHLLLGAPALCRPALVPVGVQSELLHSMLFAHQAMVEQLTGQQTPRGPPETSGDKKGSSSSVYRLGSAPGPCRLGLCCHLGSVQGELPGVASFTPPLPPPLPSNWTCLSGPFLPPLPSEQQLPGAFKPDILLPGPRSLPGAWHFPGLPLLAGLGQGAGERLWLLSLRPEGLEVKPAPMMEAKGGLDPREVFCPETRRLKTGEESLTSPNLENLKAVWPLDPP
In short: as §1

Sequence	binding signal (ELK1)	binding signal (GABPA)	binding signal (ERG)	binding signal (SPIB)	binding signal (ETV5)	binding signal (ELK4)	binding signal (ELF3)	binding signal (ERF)	binding signal (ETS2)	binding signal (SPDEF)	binding signal (ETV3)	binding signal (ELF1)	binding signal (EHF)	binding signal (ETV2)	binding signal (ETV1)	binding signal (ETV3L)
TAGTAG	1.02 fold enrichment (6-mer frequency, TF over GST control)	1.01 fold enrichment (6-mer frequency, TF over GST control)	1.01 fold enrichment (6-mer frequency, TF over GST control)	1.02 fold enrichment (6-mer frequency, TF over GST control)	1.04 fold enrichment (6-mer frequency, TF over GST control)	1.02 fold enrichment (6-mer frequency, TF over GST control)	1.1 fold enrichment (6-mer frequency, TF over GST control)	1.02 fold enrichment (6-mer frequency, TF over GST control)	1.06 fold enrichment (6-mer frequency, TF over GST control)	1.02 fold enrichment (6-mer frequency, TF over GST control)	1.13 fold enrichment (6-mer frequency, TF over GST control)	–	–	–	–	–
TGAAAT	–	1.03 fold enrichment (6-mer frequency, TF over GST control)	1.02 fold enrichment (6-mer frequency, TF over GST control)	1.01 fold enrichment (6-mer frequency, TF over GST control)	1.07 fold enrichment (6-mer frequency, TF over GST control)	1.04 fold enrichment (6-mer frequency, TF over GST control)	1.09 fold enrichment (6-mer frequency, TF over GST control)	1.01 fold enrichment (6-mer frequency, TF over GST control)	–	–	1.03 fold enrichment (6-mer frequency, TF over GST control)	1 fold enrichment (6-mer frequency, TF over GST control)	1.01 fold enrichment (6-mer frequency, TF over GST control)	1.04 fold enrichment (6-mer frequency, TF over GST control)	1.08 fold enrichment (6-mer frequency, TF over GST control)	1.04 fold enrichment (6-mer frequency, TF over GST control)

From publication PMC7862700, “An all-to-all approach to the identification of sequence-specific readers for epigenetic DNA modifications on cytosine”
